The list is not random: actives were taken first. Their share in the collection is about 3.3%.
PI5P4K alpha inh: qHTS for Inhibitors of phosphatidylinositol 5-phosphate 4-kinase (PI5P4K); Phosphatidylinositol 5-phosphate 4-kinase type-2 alpha (Homo sapiens), P48426; PI5P4Kalpha enzyme, ADP-Glo luminescence, 60 min; stronger effect = lower value; max response, %; actives 1.2% (n = 330,000); active means max response of -50% or lower; inconclusive means between -30% and -50%; inactive means -30% or higher; further: value at the top dose of about 77 µM
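ADP-Glo luminescence end-point after a 60 min room-temperature kinase reaction. PI5P4Kalpha and substrate in HEPES pH 7.4 buffer with EGTA, 0.1% CHAPS and 5% DMSO; ATP at 5 microM final.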
LDHA inh: qHTS assay for inhibitors of human lactate dehydrogenase | L-lactate dehydrogenase A chain (Homo sapiens), P00338 | purified LDHA, NADH/diaphorase-resazurin fluorescence; stronger effect = lower value | activity change, % (values are at about 110 or 230 µM) | actives 0.15% (n = 480,000); in the data active means activity change below about -30%; inconclusive means mostly about -25% to -30%
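Enzyme activity of human lactate dehydrogenase 5 (2 nM; 0.06 mM NADH, 0.2 mM pyruvate, 5 min, RT) is measured via a resazurin/diaphorase fluorescence readout of residual NADH.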
DRD3 agonist: qHTS of D3 Dopamine Receptor Agonist: qHTS; AID 652048, 2013; D(3) dopamine receptor (Homo sapiens), P35462; actives 0.58% (n = 410,000); max activation, %; D3R DiscoveRx beta-arrestin cells, luminescence, 90 min; in the data active means max activation above about 30%
Target sequence (P35462 whole entry, looked up): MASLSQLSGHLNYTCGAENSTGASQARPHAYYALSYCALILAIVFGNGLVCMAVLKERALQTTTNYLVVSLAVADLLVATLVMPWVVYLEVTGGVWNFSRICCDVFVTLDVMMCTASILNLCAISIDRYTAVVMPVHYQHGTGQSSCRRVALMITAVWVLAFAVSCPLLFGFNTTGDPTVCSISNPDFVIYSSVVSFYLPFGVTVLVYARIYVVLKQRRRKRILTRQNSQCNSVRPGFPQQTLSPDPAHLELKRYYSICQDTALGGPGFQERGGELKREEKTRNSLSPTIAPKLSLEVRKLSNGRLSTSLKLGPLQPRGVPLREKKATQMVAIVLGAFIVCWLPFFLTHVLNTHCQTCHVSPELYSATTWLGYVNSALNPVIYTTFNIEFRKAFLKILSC
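Agonist mode: compounds and dopamine controls were applied to plated cells for 90 min at 37 degrees C after an overnight attachment at 1500 cells/well. Luminescent read-out followed 30 - 60 minutes at room temperature with DiscoveRx detection reagent.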
D3 antag: qHTS of D3 Dopamine Receptor Antagonist: qHTS; D3R cells, DiscoveRx beta-arrestin luminescence, antagonist mode; stronger effect = lower value; max response, negative = inhibition, %; actives 2.5% (n = 360,000); AID 652054, 2013; in the data active means max response below about -50%; inconclusive means no clear call, values can overlap the other calls
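Cells expressing the human receptor were seeded at 1500 cells/well, incubated overnight at 37 degrees C in 5% CO2, then exposed to library compounds with dopamine controls for 90 minutes at 37 degrees C before luminescent detection.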
PI4K2A block: qHTS for small molecular inhibitors of PI4K2A. Phosphatidylinositol 4-kinase type 2-alpha (Homo sapiens), Q9BTU6. purified PI4K2A, ADP-Glo luminescence, 1 h; stronger effect = lower value. activity change, negative = inhibition, % at 76.9 µM. actives 0.13% (n = 420,000); in the data active means activity change below about -50%; inconclusive means mostly about -30% to -49%
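In this quantitative HTS, ADP production by PI4K2A was quantified luminescently after 1 h at ambient temperature; 100 microM adenosine served as plate-quality control.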
Hits are given with their value; i = inactive; ? = inconclusive; nt = no result given.

SMILES | PI5P4K alpha inh | LDHA inh | DRD3 agonist | D3 antag | PI4K2A block
COc1ccc(CN2CCc3ccc(NC(=O)CCc4ccccc4OC)cc3C2)c(O)c1 | i | i | i | i | i
CCCN1C2CCCC1CC(NC(=S)NCCCOCC)C2 (stereo not given) | i | i | i | i | i
C/C(=N/NC(=O)c1ccc(C(C)(C)C)cc1)c1ccccn1 | i | i | i | -114.5 | i
CC(C)c1ccccc1NC(=O)c1ccc2c(c1)CCC2 | nt | i | nt | nt | nt
C=CCn1c(-c2ccc(SC)cc2)c(-c2ccccc2)sc1=Nc1ccc(C)cc1 | nt | i | nt | nt | nt
COCCCNC(=S)NC1CC2CCC(C1)N2Cc1ccccc1 (stereo not given) | i | i | i | -59.6 | i
Cc1cc(/C=C2/C(=N)N3C(=NC2=O)SN=C3S(C)(=O)=O)c(C)n1-c1ccc(F)cc1 | -63.6 | i | i | i | i
COc1ccc(-c2c(C)c3c(C)cc(OC(C)=O)cc3oc2=O)cc1 | nt | i | nt | nt | nt
Clc1cccc2c1Sc1ccccc1CC2N1CCNCC1 (stereo not given) | i | i | i | -54.9 | i
Cc1ccc(-c2csc3ncnc(Sc4nnc(CN5CCCCCC5=O)o4)c23)cc1 | i | i | i | -69 | i
Cc1nc2sc(C(=O)OCC(=O)Nc3c(C)cccc3C)c(C)c2c(=O)[nH]1 | nt | i | nt | nt | nt
CC1(C)Cc2c(sc(NC(=O)c3ccco3)c2C(=O)O)CO1 | nt | -34 | i | i | i
Cc1ccc(S(=O)(=O)c2[nH]c(-c3ccccc3)nc2SCC(=O)NC(C)(C)C)cc1 | nt | i | nt | nt | nt
Cc1cc(C(=O)Nc2ccccc2C(=O)O)ccc1NC(=O)CSc1ccccc1 | nt | i | nt | nt | nt
Cc1ccc(S(=O)(=O)SC/C=C/CSS(=O)(=O)c2ccc(C)cc2)cc1 | -85 | i | i | ? | i
CCCn1c2c(c(=N)c3c1CCC3)CCCC2 | i | -36 | i | i | i
CCOc1cc(/C=C2\C(=O)ON=C2c2ccccc2)cc(Br)c1O | -78.6 | i | i | i | i
Cc1cc(C(=O)Nc2cccc3c2O[C@@H](CN(C)S(=O)(=O)c2ccccc2)[C@H](C)CN([C@@H](C)CO)C3=O)n(C)n1 | i | i | i | i | i
NC(=O)CCN1CCN(CCOC2Cc3cc(Cl)ccc3Sc3ccccc32)CC1 (stereo not given) | i | i | i | -85.8 | i
CC(C)n1nc(C(=O)OCC(=O)c2c[nH]c3ccccc23)c2ccccc2c1=O | nt | i | 59 | i | i
O=C(N/N=C/c1sc(=O)n(Cc2ccc(Br)cc2)c1Cl)c1ccco1 | i | -46 | i | i | i
CCN(CC)C(=O)C1CCCN(Cc2cccc(F)c2)C1 (stereo not given) | nt | i | i | i | i
Cc1cc(-c2nc3ccccc3[nH]2)ccc1N | i | i | i | i | i
O=C(NC(=S)NCCC1=CCCCC1)c1ccccc1Br | -54 | i | i | ? | i
CCN(CC)C(=O)[C@H]1CC(CC(=O)NCCc2ccccn2)C(=O)N2CCc3c([nH]c4ccc(OC)cc34)[C@]12C (stereo not given in full) | i | i | i | i | i
SMILES | PI5P4K alpha inh | LDHA inh | DRD3 agonist | D3 antag | PI4K2A block
O=C1CCCC2=C1C(c1ccccc1)C=C1c3cc4c(cc3CCN12)OCCCO4 (stereo not given) | nt | i | nt | nt | nt
Cc1cccc(-c2nc(C#N)c(N3CCCCC3)o2)c1 | i | i | i | i | i
Cn1c(NCc2ccccc2)nc2cc(-c3ccccc3)sc2c1=O | i | i | i | i | i
COc1cccc(/C=C/c2nc3ccccc3nc2/C=C/c2cccc(OC)c2OC)c1OC | nt | i | nt | nt | nt
Fc1ccc(CNCc2cccc3ccccc23)cc1 | nt | i | nt | nt | nt
CC12CCC(C(=O)N(CCCN3CCN(Cc4ccccc4)CC3)C1=O)C2(C)C (stereo not given) | i | i | i | i | i
COc1cc(OC)cc(-c2sc3ccc(OC)cc3c2C#CC(C)(C)O)c1 | i | i | 36 | i | i
O=C(CCc1ccc(O)c(O)c1)NNC(=S)NCCc1ccccc1 | i | i | 58.7 | i | i
CN1CCc2c(sc3c2C(=O)NC(c2cn(Cc4ccccc4)c4ccccc24)N3)C1 (stereo not given) | i | i | i | -75 | i
CN(C)CCCN(C(=O)CCSc1ccccc1)c1nc2cc3c(cc2s1)OCO3 | i | i | i | -50 | i
O=C(NCCc1ccsc1)C1CC=CCC1 (stereo not given) | nt | i | nt | nt | nt
OC1(c2ccc(Br)cc2)CCN(Cc2cccc(Br)c2)CC1 | i | i | i | -106.4 | i
CC(=O)Nc1ccc(NC(=O)COC(=O)c2ccc3ccccc3n2)cc1 | nt | i | nt | nt | nt
Cc1cc(C)c2c(CC(=O)NCCc3ccccc3)coc2c1 | i | i | 34 | i | i
O=C(NC1CC1)c1ccc(C2Nc3cc(C(F)(F)F)ccc3S(=O)(=O)N2)cc1 (stereo not given) | nt | i | nt | nt | nt
CC(CN1CCOCC1)OC(=O)c1ccccc1 (stereo not given) | i | i | i | i | i
Cc1ccc(-c2cc(C(=O)OCC(=O)NC3CC3)c3ccccc3n2)cc1 | i | i | i | i | i
COc1ccc(C(CNC(=O)c2cccc(N(C)C)c2)N2CCCC2)cc1 (stereo not given) | i | i | i | i | i
COc1ccc(CN2C(C(=O)NC3CCCC3)CSCCS2(=O)=O)cc1 (stereo not given) | nt | nt | nt | nt | i
O=c1nc2ccccc2c2n1CC(CN1CCN(c3ccccc3F)CC1)N2 (stereo not given) | i | i | i | -69 | i
O=C(NNC(=S)NC1CCCCC1)c1sc2ccccc2c1Cl | i | i | i | -64 | i
CC(C)(C)NC(=O)CC1C[C@H](C(=O)N2CCCCC2)[C@@]2(C)c3[nH]c4ccccc4c3CCN2C1=O (stereo not given in full) | i | i | i | i | -58.9
CCOC(=O)c1cnc2cc3c(cn2c1=O)CCCC3 | i | i | i | i | i
Cc1ccc(-n2ncc3c(NNC(=O)C4CCCCC4)ncnc32)cc1C | nt | i | nt | nt | nt
Cc1nc([N+](=O)[O-])c(Br)n1Cc1ccc(Cl)c(Cl)c1 | i | i | i | -76 | i
SMILES | PI5P4K alpha inh | LDHA inh | DRD3 agonist | D3 antag | PI4K2A block
COc1cc(NC(=O)c2cc3ccccc3cc2O)c(OC)cc1Cl | i | i | i | i | i
O=C(NCC(c1ccco1)N1CCCCC1)c1nn(Cc2ccccc2)c(=O)c2ccccc12 (stereo not given) | nt | i | nt | nt | nt
CC1CCCCC1NC(=O)COC(=O)c1c2c(nc3ccccc13)/C(=C/c1ccco1)CC2 (stereo not given) | -83 | i | i | i | ?
Cc1c(Cl)c(-c2n[nH]c(=S)n2-c2ccc(F)cc2)nn1C | i | i | i | -65.9 | i
CC(C)[C@H](NC(=O)[C@@H]1Cc2c([nH]c3ccccc23)C2c3ccccc3C(=O)N21)C(=O)N1CCC[C@@H]1C(=O)O (stereo not given in full) | i | i | 40 | i | i
CC1=NN(c2ccccc2)C(=O)/C1=C/C=C/C=C/N(C)C | ? | i | i | -69.0 | ?
Oc1c(Br)cc(/C=N/n2c(-c3ccccc3)n[nH]c2=S)c(O)c1Br | -84.7 | i | i | i | i

Bioassay records as filed in PubChem BioAssay.
